The nature of experiment [1]: NCI Yeast Anticancer Drug Screen. Data for the rad50 strain (AID 155).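 Also: 0% = growth of vehicle-only cultures of the same strain.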 To be noted: S. cerevisiae rad50 strain growth inhibition, stronger effect = higher value. In a few lines: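 A DNA repair-deficient yeast mutant serves as the test organism; compound-induced growth inhibition is calculated against vehicle-treated cells.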
Experiment [2] can be described thus: NCI Yeast Anticancer Drug Screen. Data for the mec2-1 strain (AID 157). To be noted: S. cerevisiae mec2-1 strain, stronger effect = higher value. An outline of the steps:
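Each compound was tested on mec2-1 yeast, a strain altered in DNA damage repair or cell cycle control. Growth inhibition is reported relative to vehicle.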

Experiment [3] in a line: NCI Yeast Anticancer Drug Screen. Data for the sgs1 mgt1 strain (AID 161).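 Also: 0% = growth of cultures given vehicle only.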 To be noted: S. cerevisiae sgs1 mgt1 strain, stronger effect = higher value. In a few lines: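 Read-out: growth inhibition vs vehicle controls. Cells: mutant yeast strain deficient in DNA damage repair.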
Experiment [4] in a line: NCI Yeast Anticancer Drug Screen. Data for the cln2 rad14 strain (AID 165).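 Also: 0% = growth equal to vehicle treated cultures.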 To be noted: S. cerevisiae cln2 rad14 strain, stronger effect = higher value. In a few lines: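 Test compounds were added to cln2 rad14 yeast cultures; inhibition of growth was then determined by comparison with vehicle treatment.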
Experiment [5] is described as follows: NCI Yeast Anticancer Drug Screen. Data for the bub3 strain (AID 167). The note with it: S. cerevisiae bub3 mutant strain, stronger effect = higher value. In a few lines: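 Inhibition values come from growth of compound-treated mutant yeast normalised to vehicle-treated controls.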
The nature of experiment [6]: NCI Yeast Anticancer Drug Screen. Data for the mlh1 rad18 strain (AID 175). The note with it: S. cerevisiae mlh1 rad18 strain growth inhibition, stronger effect = higher value. In a few lines:
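Inhibition values reflect reduced growth of mutant yeast versus vehicle-treated controls following compound exposure; the mutations affect DNA damage repair.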

Where [7] appears, read: at 5.0 µM (retest, dose inferred, filed as 0.5).
Setting [8] is: at 50.0 µM (retest, dose inferred, filed as 5.0).

Each structure is given as a SMILES string. The panel holds about 79,000 compounds, 15% with a hit somewhere; the sample as a whole holds those more often. Values without a mark were called inactive. Calls of active or inactive are those of the source. Rule as the data show it: active = growth inhibition above about 70%; inactive = the rest.

`NNc1cccc(C(F)(F)F)c1`: the growth inhibition in experiment [1] (setting [7]) was 19%; in experiment [1] (setting [8]) it was 90% (active); in experiment [1] (at 50.0 µM), 83.7% (active); in experiment [2] (setting [7]), -41%; in experiment [2] (setting [8]), 54%; in experiment [2] (at 50.0 µM) it was 79.5% (active). Further, the growth inhibition in experiment [3] (setting [7]) was -16%; in experiment [3] (setting [8]) it was 28%; in experiment [3] (at 50.0 µM), 88.5% (active); in experiment [4] (setting [7]), 13%; in experiment [4] (setting [8]), 55%; in experiment [4] (at 50.0 µM), 50.1%. Also, the growth inhibition in experiment [5] (setting [7]) is -1%; in experiment [5] (setting [8]), 97% (active); in experiment [5] (at 50.0 µM), 88% (active); in experiment [6] (setting [7]) it was 34%; in experiment [6] (setting [8]) it was 93% (active); in experiment [6] (at 50.0 µM) it was 83.5% (active).

Consider `CCOC(=O)C1=C(C)NC(C)=C(C(=O)OCC)C1c1ccnc2ccccc12`, for which the growth inhibition in experiment [1] (setting [7]) was 10%; in experiment [1] (setting [8]) it was 94% (active); in experiment [1] (at 50.0 µM) it was 63.8%; in experiment [2] (setting [7]), 7%; in experiment [2] (setting [8]), 97% (active); in experiment [2] (at 50.0 µM), 54.4%. The growth inhibition is -26% in experiment [3] (setting [7]); 96% (active) in experiment [3] (setting [8]); 55% in experiment [3] (at 50.0 µM); -8% in experiment [4] (setting [7]); 93% (active) in experiment [4] (setting [8]); 63.8% in experiment [4] (at 50.0 µM). The growth inhibition in experiment [5] (setting [7]) was 10%; in experiment [5] (setting [8]) it was 93% (active); in experiment [5] (at 50.0 µM), 98% (active); in experiment [6] (setting [7]) it was 10%; in experiment [6] (setting [8]), 96% (active); in experiment [6] (at 50.0 µM), 55.9%.

Consider `CC(C)c1ccc(O)c(Cc2cc(C(C)C)ccc2O)c1`, for which the growth inhibition is 42% in experiment [1] (setting [7]); 98% (active) in experiment [1] (setting [8]); 98.2% (active) in experiment [1] (at 50.0 µM); 23% in experiment [2] (setting [7]); 98% (active) in experiment [2] (setting [8]); 98.3% (active) in experiment [2] (at 50.0 µM). The growth inhibition was 20% in experiment [3] (setting [7]); 99% (active) in experiment [3] (setting [8]); 96.7% (active) in experiment [3] (at 50.0 µM); 20% in experiment [4] (setting [7]); 98% (active) in experiment [4] (setting [8]); 97.1% (active) in experiment [4] (at 50.0 µM). Moreover, the growth inhibition in experiment [5] (setting [7]) is 20%; in experiment [5] (setting [8]), 99% (active); in experiment [5] (at 50.0 µM), 98.6% (active); in experiment [6] (setting [7]), 64%; in experiment [6] (setting [8]), 98% (active); in experiment [6] (at 50.0 µM), 97.5% (active).

`O=c1cc(Cl)c(Cl)nn1-c1ccccc1`: the growth inhibition is 9% in experiment [1] (setting [7]); 80% (active) in experiment [1] (setting [8]); 89.2% (active) in experiment [1] (at 50.0 µM); 12% in experiment [2] (setting [7]); 75% (active) in experiment [2] (setting [8]); 50.5% in experiment [2] (at 50.0 µM). The growth inhibition in experiment [3] (setting [7]) is 7%; in experiment [3] (setting [8]), 71% (active); in experiment [3] (at 50.0 µM) it was 40.3%; in experiment [4] (setting [7]), 6%; in experiment [4] (setting [8]) it was 60%; in experiment [4] (at 50.0 µM), 71.8% (active). Besides, the growth inhibition in experiment [5] (setting [7]) is 4%; in experiment [5] (setting [8]), 84% (active); in experiment [5] (at 50.0 µM) it was 45.5%.

In the case of `CCN(CC)P(=S)(c1ccccc1CCP(=S)(c1ccccc1)c1ccccc1)N(CC)CC`, the growth inhibition in experiment [1] (setting [7]) is -6%; in experiment [1] (setting [8]) it was 34%; in experiment [1] (at 50.0 µM), 91.2% (active); in experiment [2] (setting [7]), -3%; in experiment [2] (setting [8]), 21%; in experiment [2] (at 50.0 µM) it was 98.6% (active). The growth inhibition in experiment [3] (setting [7]) is -6%; in experiment [3] (setting [8]), 62%; in experiment [3] (at 50.0 µM), 97.6% (active); in experiment [4] (setting [7]), -1%; in experiment [4] (setting [8]) it was 11%; in experiment [4] (at 50.0 µM) it was 96.8% (active). Besides, the growth inhibition in experiment [5] (setting [7]) is -2%; in experiment [5] (setting [8]) it was 41%; in experiment [5] (at 50.0 µM), 59.6%; in experiment [6] (setting [7]), -4%; in experiment [6] (setting [8]), 32%; in experiment [6] (at 50.0 µM), 97.1% (active).

`O=C1C2=C(c3ccccc31)C(c1ccccc1Cl)NC(=S)N2` (configuration not stated): the growth inhibition in experiment [1] (setting [7]) is -5%; in experiment [1] (setting [8]), 11%; in experiment [1] (at 50.0 µM), 82.2% (active); in experiment [2] (setting [7]), -11%; in experiment [2] (setting [8]), 13%; in experiment [2] (at 50.0 µM), 39.3%. Besides, the growth inhibition was -18% in experiment [3] (setting [7]); -4% in experiment [3] (setting [8]); 78.5% (active) in experiment [3] (at 50.0 µM); 20% in experiment [4] (setting [7]); 40% in experiment [4] (setting [8]); 63.4% in experiment [4] (at 50.0 µM). Moreover, the growth inhibition in experiment [5] (setting [7]) was 14%; in experiment [5] (setting [8]) it was 60%; in experiment [5] (at 50.0 µM) it was 70% (active); in experiment [6] (setting [7]) it was -8%; in experiment [6] (setting [8]), 40%; in experiment [6] (at 50.0 µM) it was 74.8% (active).

In the case of `CCOC(=O)c1ccc(-n2c(C)nc3ccc(Br)cc3c2=O)cc1`, the growth inhibition in experiment [1] (setting [7]) is -4%; in experiment [1] (setting [8]), -6%; in experiment [1] (at 50.0 µM) it was 53%; in experiment [2] (setting [7]) it was -1%; in experiment [2] (setting [8]) it was -7%; in experiment [2] (at 50.0 µM), 61.6%. The growth inhibition in experiment [3] (setting [7]) was -4%; in experiment [3] (setting [8]) it was -7%; in experiment [3] (at 50.0 µM) it was 40%; in experiment [4] (setting [7]), 0%; in experiment [4] (setting [8]), -6%; in experiment [4] (at 50.0 µM), 64.5%. Moreover, the growth inhibition in experiment [5] (setting [7]) is 1%; in experiment [5] (setting [8]), -1%; in experiment [5] (at 50.0 µM), 77.6% (active); in experiment [6] (setting [7]), -2%; in experiment [6] (setting [8]) it was -6%; in experiment [6] (at 50.0 µM), 74.8% (active).

`C=CCCCN1C(=O)C2C3c4ccccc4C(C=O)(c4ccccc43)C2C1=O` (configuration not stated): the growth inhibition is 29% in experiment [1] (setting [7]); 25% in experiment [1] (setting [8]); 32.1% in experiment [1] (at 50.0 µM); 8% in experiment [2] (setting [7]); 20% in experiment [2] (setting [8]); 30.7% in experiment [2] (at 50.0 µM). Moreover, the growth inhibition in experiment [3] (setting [7]) is 0%; in experiment [3] (setting [8]) it was 23%; in experiment [3] (at 50.0 µM), 27.9%; in experiment [4] (setting [7]), 16%; in experiment [4] (setting [8]), 12%; in experiment [4] (at 50.0 µM) it was 29.6%. Moreover, the growth inhibition is 26% in experiment [5] (setting [7]); 17% in experiment [5] (setting [8]); 4.65% in experiment [5] (at 50.0 µM); 27% in experiment [6] (setting [7]); 35% in experiment [6] (setting [8]); 3.25% in experiment [6] (at 50.0 µM).

With `S=C1NC2=C(CSC/C2=C\c2ccccc2)C(c2ccccc2)N1` (configuration not stated), the growth inhibition was 10% in experiment [1] (setting [7]); 96% (active) in experiment [1] (setting [8]); 60.2% in experiment [1] (at 50.0 µM); -8% in experiment [2] (setting [7]); 97% (active) in experiment [2] (setting [8]); 58.2% in experiment [2] (at 50.0 µM). The growth inhibition in experiment [3] (setting [7]) is 8%; in experiment [3] (setting [8]) it was 97% (active); in experiment [3] (at 50.0 µM), 65.2%; in experiment [4] (setting [7]), 26%; in experiment [4] (setting [8]), 96% (active); in experiment [4] (at 50.0 µM) it was 68.8%. The growth inhibition in experiment [5] (setting [7]) was -45%; in experiment [5] (setting [8]) it was 96% (active); in experiment [5] (at 50.0 µM), 73.1% (active); in experiment [6] (setting [7]), 35%; in experiment [6] (setting [8]), 97% (active); in experiment [6] (at 50.0 µM), 72.3% (active).

As to `CCCCCCOC(=O)Nc1ccc(S(=O)(=O)N2CCCCC2)cc1`, the growth inhibition in experiment [1] (setting [7]) is -7%; in experiment [1] (setting [8]), 47%; in experiment [1] (at 50.0 µM), 35.5%; in experiment [2] (setting [7]), -9%; in experiment [2] (setting [8]), 56%; in experiment [2] (at 50.0 µM), 28.1%. Moreover, the growth inhibition in experiment [3] (setting [7]) was 7%; in experiment [3] (setting [8]), 66%; in experiment [3] (at 50.0 µM) it was 50.5%; in experiment [4] (setting [7]), -87%; in experiment [4] (setting [8]) it was 44%; in experiment [4] (at 50.0 µM), 7.35%. Moreover, the growth inhibition was -10% in experiment [5] (setting [7]); 41% in experiment [5] (setting [8]); 73.8% (active) in experiment [5] (at 50.0 µM); -1% in experiment [6] (setting [7]); 46% in experiment [6] (setting [8]); 52.5% in experiment [6] (at 50.0 µM).

(Values after PubChem BioAssay (NCI).)
